The test system of one assay is Staphylococcus aureus. Particulars: Concentration 32 ug.mL-1;; ASSAY_TEST Inhibition of Bacterial Growth; detection method Absorption (OD600); MEDIA CAMHB; plate type 384well; NBS; CORNING #3640; time 18 hr.
For the next assay, the system named is Escherichia coli. Particulars: Concentration 32 ug.mL-1;; ASSAY_TEST Inhibition of Bacterial Growth; detection method Absorption (OD600); MEDIA CAMHB; plate type 384well; NBS; CORNING #3640; time 18 hr.

Measured potencies and affinities stand elsewhere.

Regarding `CCc1ccccc1Sc1nccn2c(=O)n(CC(=O)Nc3cccc(Br)c3)nc12`, the Inhibition – broadly, the change of the read-out against control, counted positive when it falls – in the assay on Staphylococcus aureus is 8.83%; in the assay with Escherichia coli, 2.3%.

On to `COc1ccc(CNC(=O)Cn2nc3c(N4CCN(c5ccccc5)CC4)nccn3c2=O)cc1`, for which the results for the Inhibition in the assay with Staphylococcus aureus and with Escherichia coli were 21.01% and 2.9%, respectively.

Take `COc1ccc(-c2cc3c4nnc(SCC(=O)Nc5ccccc5C(F)(F)F)n4ccn3n2)cc1`: the Inhibition was -10.53% in the assay with Staphylococcus aureus and 1.87% with Escherichia coli.

Regarding `COc1ccc(-n2ccn3c(-c4ccc([N+](=O)[O-])cc4)nnc3c2=O)cc1Cl`, the Inhibition in the assay with Staphylococcus aureus is listed as 17.28%; with Escherichia coli, 1.52%.

With `COC(=O)c1ccc(Cn2nc3ccc(S(=O)(=O)N4CCCCCC4)cn3c2=O)o1`, the values for the Inhibition in the assay with Staphylococcus aureus and in the assay with Escherichia coli were -11.6% and -1.2%, respectively.

As for `CCc1ccc(N(Cc2cc(F)cc(F)c2)S(=O)(=O)c2cccn3c(C)nnc23)cc1`, the Inhibition is -13.36% in the assay on Staphylococcus aureus and -0.39% with Escherichia coli.

For `Cc1cc2nn(CC(=O)N3CCCC3)c(=O)n2c(Nc2ccc(C)c(F)c2)n1`, the Inhibition with Staphylococcus aureus is recorded as 5.2%; in the assay on Escherichia coli, -7.93%.

On to `Cc1cc2nn(CC(=O)Nc3cccc(C)c3C)c(=O)n2c(Nc2ccc(F)c(C)c2)n1`, for which the Inhibition was 2.54% with Staphylococcus aureus and -7.8% with Escherichia coli.

`Cc1ccc(CNC(=O)Cn2nc3ccc(SC4CCCCC4)nn3c2=O)cc1`: the Inhibition is reported as 11.69% in the assay with Staphylococcus aureus and -11.87% in the assay with Escherichia coli.

Regarding `CC(C)c1nnc2c(SCC(=O)Nc3cccc(Br)c3)nc3ccccc3n12`, the values for the Inhibition in the assay on Staphylococcus aureus and with Escherichia coli were 4.41% and -8.3%, respectively.

For the molecule `Cc1cccc(C)c1NC(=O)Cn1nc2ccc(SCc3ccc(Cl)cc3)nn2c1=O`, the values for the Inhibition in the assay with Staphylococcus aureus and with Escherichia coli were -3.66% and -13.3%, respectively.

As for `CCc1ccc(NC(=O)Cn2nc3n(Cc4cccs4)c(=O)c4sccc4n3c2=O)cc1`, the Inhibition in the assay on Staphylococcus aureus is reported as -0.38%; in the assay with Escherichia coli, 5.1%.

For the molecule `COC(=O)c1ccc(NC(=O)Cn2nc3ccc(C(=O)NCc4ccccc4)cn3c2=O)cc1`, the Inhibition in the assay on Staphylococcus aureus was 12.92%; in the assay with Escherichia coli it was -2.38%.

For `COc1ccc(NC(=O)Cn2nc3c4cc(-c5ccc(C)c(C)c5)nn4ccn3c2=O)cc1Cl`, the Inhibition in the assay on Staphylococcus aureus is listed as -7.37%; in the assay with Escherichia coli it was 0.15%.

With `O=S(=O)(c1cccn2cnnc12)N(Cc1ccccc1F)c1ccc(F)c(F)c1`, the Inhibition in the assay with Staphylococcus aureus is -22.58%; in the assay on Escherichia coli it was 5.15%.

As for `COc1ccc(NC(=O)c2ccc3nn(CC(=O)N4CCN(c5ccccc5)CC4)c(=O)n3c2)cc1`, the Inhibition in the assay on Staphylococcus aureus was 2.28%; with Escherichia coli it was -9.19%.

For `COc1ccccc1-n1ccn2c(SCC(=O)Nc3ccc(C)cc3Cl)nnc2c1=O`, the Inhibition with Staphylococcus aureus was 8.71%; with Escherichia coli, -9.42%.

Regarding `Cc1cccc(Oc2nc3ccccc3n3c(=O)n(CC(=O)Nc4ccc5c(c4)OCCO5)nc23)c1C`, the Inhibition in the assay with Staphylococcus aureus was 10.6%; in the assay on Escherichia coli it was -1.83%.

As for `O=C(Cn1nc2ccc(-c3ccccc3)nn2c1=O)Nc1ccc(Cl)c(C(F)(F)F)c1`, the Inhibition with Staphylococcus aureus was 6.21%; in the assay with Escherichia coli, -6.69%.

As for `CC(C)c1nnc2c(SCC(=O)Nc3ccccc3C(F)(F)F)nc3ccccc3n12`, the Inhibition in the assay with Staphylococcus aureus is 6.66%; in the assay with Escherichia coli, -3.21%.

As for `CSc1ccc(CNC(=O)Cn2nc3c(N4CCOCC4)nccn3c2=O)cc1`, the Inhibition in the assay on Staphylococcus aureus is 19.42%; with Escherichia coli, -0.45%.

Turning to `Cc1cccc(NC(=O)Cn2nc3ccc(SC(C)(C)C)nn3c2=O)c1`, the Inhibition is reported as 3.72% with Staphylococcus aureus and -1.06% in the assay with Escherichia coli.

In the case of `CCOc1ccccc1NC(=O)Cn1nc2c(Oc3ccccc3)nccn2c1=O`, the Inhibition is reported as 5.93% in the assay on Staphylococcus aureus and -3.4% in the assay on Escherichia coli.

For `Cc1ccccc1Oc1nc2ccccc2n2c(=O)n(CC(=O)Nc3ccccc3C(F)(F)F)nc12`, the Inhibition in the assay on Staphylococcus aureus was -0.26%; with Escherichia coli it was -3.73%.

For the molecule `O=C(CSc1nnc2c(=O)n(-c3ccccc3)ccn12)Nc1ccc(Br)cc1`, the Inhibition is recorded as 5.51% in the assay with Staphylococcus aureus and -4.01% in the assay on Escherichia coli.

As for `CCOc1ccccc1NC(=O)Cn1nc2c(N3CCN(c4ccccc4)CC3)nccn2c1=O`, the Inhibition with Staphylococcus aureus is recorded as 1.85%; in the assay with Escherichia coli it was -3.13%.

As for `COc1ccc(NC(=O)Cn2nc3ccc(-c4ccc(C)c(C)c4)nn3c2=O)cc1OC`, the Inhibition is recorded as 11.61% in the assay with Staphylococcus aureus and -6.17% in the assay on Escherichia coli.

Turning to `COc1ccc(NC(=O)Cn2nc3c(Sc4ccccc4)nccn3c2=O)cc1`, the Inhibition was 7.67% in the assay on Staphylococcus aureus and -3.96% in the assay on Escherichia coli.

In the case of `O=C(Cn1nc2c(N3CCOCC3)nccn2c1=O)Nc1cccc(C(F)(F)F)c1`, the Inhibition was 4.69% in the assay with Staphylococcus aureus and -2.32% in the assay with Escherichia coli.

For the molecule `CCC(Sc1nnc2c(=O)n(-c3ccccc3)ccn12)C(=O)Nc1cc(F)ccc1F` (centres undefined), the results for the Inhibition in the assay with Staphylococcus aureus and with Escherichia coli were 6.45% and -6.05%, respectively.

Consider `COc1cccc(Oc2nccn3c(=O)n(CC(=O)Nc4ccc(OC)c(Cl)c4)nc23)c1`, for which the Inhibition is given as 8.12% in the assay with Staphylococcus aureus and -5.35% in the assay on Escherichia coli.

Take `CCCCOc1ccc(-c2cc3c4nnc(SCC(=O)Nc5ccc(C)c(C)c5)n4ccn3n2)cc1`: the Inhibition with Staphylococcus aureus is 10.66%; with Escherichia coli it was -4.59%.

As to `CC(C)c1ccc(N(Cc2ccccc2F)S(=O)(=O)c2cccn3cnnc23)cc1`, the results for the Inhibition with Staphylococcus aureus and in the assay with Escherichia coli were 2.39% and -0.79%, respectively.

For `CCc1nnc2c(S(=O)(=O)N(Cc3cccc(OC)c3)c3ccccc3)cccn12`, the Inhibition in the assay with Staphylococcus aureus is on record as 13.09%; with Escherichia coli, -2.65%.

With `Cc1ccc(-c2cc3c4nn(CC(=O)Nc5cc(F)ccc5C)c(=O)n4ccn3n2)cc1C`, the Inhibition in the assay on Staphylococcus aureus is listed as 8.9%; in the assay with Escherichia coli it was -4.51%.

`COc1ccccc1CNC(=O)Cn1nc2c(N3CCSCC3)nccn2c1=O`: the results for the Inhibition in the assay with Staphylococcus aureus and in the assay with Escherichia coli were 5.62% and -5.9%, respectively.

With `Cc1ccc(Sc2nccn3c(=O)n(CC(=O)Nc4cccc(Cl)c4)nc23)c(C)c1`, the Inhibition is 9.86% in the assay with Staphylococcus aureus and -3.61% in the assay with Escherichia coli.

`CCOc1ccccc1NC(=O)Cn1nc2c(Oc3cccc(OC)c3)nccn2c1=O`: the Inhibition in the assay with Staphylococcus aureus is listed as 11.72%; in the assay on Escherichia coli it was -4.66%.

`CCCCn1c(=O)c2sccc2n2c(=O)n(CC(=O)c3ccc(C)cc3C)nc12`: the Inhibition is listed as -3.74% in the assay on Staphylococcus aureus and -4.86% in the assay on Escherichia coli.

With `COc1ccc(-c2cc3c4nnc(SCC(=O)NCc5cccc(OC)c5OC)n4ccn3n2)cc1`, the Inhibition in the assay on Staphylococcus aureus was 4.12%; with Escherichia coli it was -5.71%.

In the case of `Cc1ccc(-c2ccc3nn(CC(=O)Nc4cccc(Cl)c4)c(=O)n3n2)cc1C`, the values for the Inhibition in the assay on Staphylococcus aureus and in the assay on Escherichia coli were -4.46% and -9.75%, respectively.

In the case of `COc1ccc(NC(=O)Cn2nc3c4cc(-c5ccc(C)c(C)c5)nn4ccn3c2=O)c(OC)c1`, the figures for the Inhibition with Staphylococcus aureus and in the assay on Escherichia coli were -8.81% and -14.02%, respectively.
